# In the library only some 3.5% were active in any assay of this set; here they are far more common.
# Pf apPOL inh = Pf-apPOL DNA polymerase inhibition | Recombinant Pf-apPOL, molecular beacon fluorescence, 1.5 h | inhibition, % at 10 µM | 210,000 compounds, 0.25% hits | AID 1794808
# mHTT-CaM PPI inh = inhibitors of human mutant huntingtin-calmodulin interaction | P42858 | AlphaScreen His-mHTT/GST-CaM binding, luminescence | inhibition, % at 15 µM | 190,000 compounds, 3.6% hits | AID 1671202;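 note: 0% = both proteins with DMSO and 100% = one protein alone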
# * hit, by the source's call; · = no result given. Cut-off read from the data, not from the text of the source: active = inhibition above about 50%; inactive = the rest.
SMILES,Pf apPOL inh,mHTT-CaM PPI inh
Cc1[nH]c2ccccc2c1SCCNC(=O)c1c(F)cccc1F,-8,12
Cc1sc(N)nc1-c1c[nH]c2ccccc12,-12,94*
CCCc1nc2ccccc2n1Cc1ccc(OC)c(OC)c1,-5,5
Cc1cccc(CNC(=O)c2nn(C)c3c2CN(C(=O)c2cccs2)CC3)c1,-12,30
Cc1ccc(Cl)cc1NC(=O)N1CCC(n2cnc3c(C)cccc3c2=O)CC1,0,50
CCC(=O)Nc1nc2ccccc2n1CC,-15,-2
COc1ccc(C(=O)NCC2(c3cccs3)CCCC2)c(OC)c1,1,-23
CCC(C)NC(=O)C1c2ccccc2C(=O)N1C1CC1 (centres undefined),-4,-2
CC(C)CN1C(=O)C(C)(C)COc2cc(NC(=O)C34CC5CC(CC(C5)C3)C4)ccc21,2,-1
Cc1cc(C)cc(-n2cc3c(c2-c2ccccc2)c(=O)n(C)c(=O)n3C)c1,83*,36
O=[N+]([O-])c1cccc2c1NC(c1cccc(Cl)c1Cl)C1CC=CC21 (centres undefined),-3,73*
COc1cccc(NC(=O)CSc2nnc3ccccn23)c1,4,-8
CCNC(=O)c1c(NC(=O)c2ccccc2)sc2c1CCCC2,1,-12
Nc1ccc2nc(-c3ccc(-c4nc5ccc(N)cc5[nH]4)cc3)[nH]c2c1,68*,35
COc1cccc2sc(Nc3nnc(-c4cccs4)o3)nc12,-265,76*
Fc1cccc(CN2CCc3nc(N4CCN(c5ccccc5F)CC4)ncc3C2)c1,3,3
O=C(CN1CCN(CC(=O)Nc2ccccc2Cl)CC1)Nc1cccc(C(F)(F)F)c1,-3,-6
Cc1cccc(OCC(=O)N2CCc3c(c(C(=O)NCc4ccc(F)cc4)nn3C)C2)c1,-8,55*
NS(=O)(=O)c1ccc2c(c1)C1C=CCC1C(c1ccc([N+](=O)[O-])cc1)N2 (centres undefined),4,92*
CC1CCC(NC(=O)c2cc3c(s2)CN(C2CC2)C3)CC1 (centres undefined),-2,5
O=c1oc2cc3occ(-c4ccc(F)cc4)c3cc2c2c1CCCC2,3,-3
Cn1c2c(c(=O)n(C)c1=O)C(c1cccs1)C1C(=O)c3ccccc3C1=N2 (centres undefined),-7,8
Nc1cc(N)cc(Oc2cc(N)cc(N)c2)c1,·,95*
CCOc1ccc(NC(NC(=O)/C=C/c2ccccc2)C(Cl)(Cl)Cl)cc1 (centres undefined),1,36
Cc1ccc(NC(=O)CC2SC(=N)NC2=O)c(C)c1 (centres undefined),-4,-4
SMILES,Pf apPOL inh,mHTT-CaM PPI inh
CCOc1ccc(C(=O)N2CCc3c(c(C(=O)NCc4ccccc4)nn3C)C2)cc1,-11,-17
COc1cccc(CN2CCc3c(cc(C(=O)NCC(C)C)n3C)C2)c1,-3,9
COc1ccc(C2NCC(CCl)O2)cc1 (centres undefined),·,1
Cc1cc2c(c(C)c1Cl)C(c1ccc3c(c1)OCO3)CC(O)(c1ccccc1)O2 (centres undefined),1,86*
COc1ccc(SC[C@H](Cc2ccccc2)N2CCN(CC(C)C)CCC2=O)cc1,-5,-30
O=[N+]([O-])c1ccc(C2Nc3cc(Br)ccc3C3C=CCC32)cc1 (centres undefined),·,40
Cc1[nH]c2ccccc2c1SCCNC(=O)COc1ccc(Cl)cc1Cl,-22,93*
CN(C)N1C(=O)c2ccccc2C1=O,-6,-15
CC1c2cccn2CCN1C(=O)Nc1ccc(F)c(Cl)c1 (centres undefined),-2,5
CCCc1nnsc1C(=O)Nc1ccc2c(c1)N(C(=O)c1cccs1)CC2,-32,-6
Cc1ccc(NC2=C(NCCO)C(=O)c3ccccc3C2=O)cc1,0,67*
O=c1/c(=C/c2ccccc2O)sc2n1CN(c1ccc(F)cc1)CN=2,-1,36
CC1=C(C(=O)Nc2ccc(C)cc2C)C2(CCC(C)CC2)OC1=O (centres undefined),1,-7
O=C(CN1C(=O)CCC1=O)Nc1nc(-c2cccnc2)cs1,-4,-6
CC(/C=C/c1ccccc1)=C\C(=O)O,-5,-4
CCCCN(CC)S(=O)(=O)c1ccc(C(=O)Nc2nnc(-c3ccccc3OC)o2)cc1,-7,52*
COc1ccc(-n2nc3c(c2NC(=O)/C=C/c2ccc(OC)c(OC)c2)CSC3)cc1,78*,32
CCOc1ccccc1CN1CCc2nc(Nc3ccc(OC)cc3OC)ncc2C1,-6,55*

# From PubChem
